The structures appear in SMILES notation. “And” between values parts separate entries of the source, which are not always exact repeats. Equal values may be shown once. Inconclusive results are not listed. A call without a number means that no potency is given here. Values without a mark were called inactive. The source made the active and inactive calls. Calls follow the shape of the dose curve; as a rule, active = well fitted cell-killing curve with a large enough effect in the repeat runs; inconclusive = weak or mixed curves, or effect the other way; inactive = flat fitted curve, though single readings scatter.
Potency is read from the fitted curve at half-maximal effect.

This experiment can be described thus: qHTS assay to identify small molecule agonists of the constitutive androstane receptor (CAR) signaling pathway - cell viability counter screen (AID 1224836). Also: nearly all actives have a fitted effect of over 45% in size. As to conditions: HepG2-CYP2B6-hCAR viability, CellTiter-Fluor, 23 h, PK11195 added to every well; series mostly up to 92.4 µM; viability change, negative = cytotoxic: at the top concentration. The text has this:
U.S. Tox21 Program National Center for Advancing Translational Sciences [NCATS] NIH Chemical Genomics Center [NCGC] U.S. Environmental Protection Agency [EPA] National Institutes of Environmental Health Sciences [NIEHS] National Toxicology Program [NTP] U.S. Food and Drug Administration [FDA] Tox21 Assay Overview: The constitutive androstane receptor (CAR) is a nuclear receptor which regulates multiple drug metabolizing enzymes (DMEs) and transporters. Activating CAR will generally increase the transcription and subsequent translation of CYP2B6 and CYP3A4. These two DMEs represent about 50% of the drug metabolizing potential in the body. […] Recently, there have also been studies performed indicating CARs role in energy metabolism and cancer therapy. Therefore, inducing CARs activity could have a potential effect on diabetes and cancer. Identifying environmental toxins and compounds which modulate CAR, through the use of the Tox21 10K compound collection, will be an important step in determining the toxicity and potential therapeutic effects these factors will have on the human body. To differentiate true CAR agonists from cytotoxic substances, the assay is multiplexed with a cell viability assay.
Tox21 Assay Protocol Summary: A double-stable (hCAR and CYP2B6-2.2kb) transfected cell line, derived from human hepatoma (HepG2) cells, was utilized for the duration of the quantitative high-throughput screens. The HepG2-CYP2B6-hCAR cells were dispensed at 2500 cells/4 uL/well in 1536-well white solid bottom plates using a Multidrop Combi. After the assay plates were incubated at 37 C/5% CO2 for 4 hrs, 23 nL of compounds at 15 concentrations (from 5-48 columns) or positive control (from 1 to 4 columns) were transferred to the assay plates using a Pintool station. One uL of PK11195 (final concentration = 0.75 uM) was added, using a Flying Reagent Dispenser, inside each well. After a 23 hr incubation period at 37 C/5% CO2, 1 uL of CellTiter-Fluor reagent was added into each well of the assay plates using a Flying Reagent Dispenser. The fluorescence intensity in the plates was then measured using a ViewLux plate reader.
In the case of `O=C(O)CCCCC(=O)O`, the Potency entry was “inactive”.
For `Oc1ccc(/C=C/c2cc(O)cc(O)c2)cc1`, the Potency entry is “inactive”.
The same measure, in the same setting: then `O=C(O)CCCCCCCC(=O)O`, with “inactive”; and `CNC[C@H](O)c1cccc(O)c1`, with “inactive”.
In the case of `O=C(O)CS`, the Potency result was “inactive”.
The same measure, in the same setting: under `Cc1cn([C@H]2C[C@H](N=[N+]=[N-])[C@@H](CO)O2)c(=O)[nH]c1=O` stands “inactive”; under `O=C(O)/C=C\C(=O)O`, “inactive”; under `Cc1ccccc1C(OCCN(C)C)c1ccccc1` (stereo not given), “inactive”.
In the case of `CC(O)CN(CCN(CC(C)O)CC(C)O)CC(C)O` (stereo not given), the Potency entry was “inactive”.
On the same count and under the same terms, then `CC(O)CO` (stereo not given), with “inactive”; and `Cc1noc(NS(=O)(=O)c2ccc(N)cc2)c1C`, with “inactive”; and `O=NO`, with “inactive”.
As for `O=C(O)CCC(=O)O`, the Potency result was “inactive”.
Take `NC(=O)c1cnccn1`: the Potency entry was “inactive”.
As for `Cc1ccc(S(=O)(=O)NC(=O)NN2CCCCCC2)cc1`, the Potency result was “inactive”.
The same measure, in the same setting: then `O=C(c1ccccc1)C(O)c1ccccc1` (stereo not given), with “inactive”; and `CC1(C)[C@@H]2CC[C@@]1(C)C(=O)C2`, with “inactive”.
For `C1N2CN3CN1CN(C2)C3`, the Potency result was “inactive”.
On the same count and under the same terms, under `O=C(O)c1cccc([N+](=O)[O-])c1` stands “inactive”.
On the same count and under the same terms, then `Nc1ccc(O)c(C(=O)O)c1`, with “inactive”; and `O=C(O)c1[nH]n(-c2ccc(S(=O)(=O)O)cc2)c(=O)c1N=Nc1ccc(S(=O)(=O)O)cc1`, with 30.7 µM (active) and 45.4 µM (active); and `NC(=O)NC1NC(=O)NC1=O` (stereo not given), with “inactive”.
As to `CC(O)C(=O)O` (stereo not given), the Potency entry is “inactive”.
Consider `NS(=O)(=O)c1cc(C(=O)O)c(NCc2ccco2)cc1Cl`, for which the Potency result is “inactive”.
On the same count and under the same terms, under `CCCNC(=O)NS(=O)(=O)c1ccc(Cl)cc1` stands “inactive”.
As to `O=C(c1ccccc1)c1ccccc1`, the Potency entry was “inactive”.
Same read-out and setting: under `O=S(=O)(O)NC1CCCCC1` stands “inactive”; under `NC(N)=O`, “inactive”; under `Nc1ccn([C@H]2CC[C@@H](CO)O2)c(=O)n1`, “inactive”.
The same measure, in the same setting: then `CC(C)[C@@H]1CC[C@@H](C)C[C@H]1O`, with “inactive”.
The same measure, in the same setting: under `Nc1ccc(S(=O)(=O)Nc2nccs2)cc1` stands “inactive”.
As for `N=C(N)c1ccc(OCCCCCOc2ccc(C(=N)N)cc2)cc1`, the “viability change, negative = cytotoxic” value was -27.3% [at 42.5 µM].
For the molecule `CCCC(O)C(CC)CO` (stereo not given), the Potency entry was “inactive”.
For `O=C1NC(=O)c2ccccc21`, the Potency entry is “inactive”.
Still for that read-out and setting: then `CCC1(c2ccccc2)C(=O)NCNC1=O`, with “inactive”.
`CCCCCCCCCCCCCCCC(=O)O`: the Potency entry is “inactive”.
On the same count and under the same terms, under `O=C1CN(/N=C/c2ccc([N+](=O)[O-])o2)C(=O)N1` stands 27.2 µM (active) and 21.7 µM (active) and 13.3 µM (active).
Take `O=c1ccc2ccccc2o1`: the Potency entry is “inactive”.
`O=C(O)C(=O)O`: the Potency entry is “inactive”.
Same read-out and setting: under `NNC(=O)c1ccncc1` stands “inactive”.

The values above are taken from PubChem BioAssay (Tox21).
